Test results reported in PubChem BioAssay AID588453 (National Center for Advancing Translational Sciences (NCATS), 2011).
The campaign covered roughly 390,000 compounds. About 4,000 (1%) were called active. Not shown: some 4% with an inconclusive outcome. The sample as a whole holds a higher share of actives than the screen did. A number with no mark means an inactive call. The call rests on the fitted dose curve; in most records, active means well fitted inhibition curve with a large enough effect; inconclusive means small, poorly fitted or top-dose-only effect; inactive means no such curve, though single readings can be large or run the other way.

Each compound was assayed against Thioredoxin reductase 1, cytoplasmic (Rattus norvegicus) (UniProt O89049) (assay: qHTS Assay for Inhibitors of Mammalian Selenoprotein Thioredoxin Reductase 1 (TrxR1): qHTS). Details: recombinant rTrxR1, NADPH fluorescence consumption, selenite substrate; series mostly up to 114 µM; activity change, negative = inhibition: at the top concentration.
Thioredoxin reductase 1, cytoplasmic (Rattus norvegicus), sequence (O89049 whole entry, looked up): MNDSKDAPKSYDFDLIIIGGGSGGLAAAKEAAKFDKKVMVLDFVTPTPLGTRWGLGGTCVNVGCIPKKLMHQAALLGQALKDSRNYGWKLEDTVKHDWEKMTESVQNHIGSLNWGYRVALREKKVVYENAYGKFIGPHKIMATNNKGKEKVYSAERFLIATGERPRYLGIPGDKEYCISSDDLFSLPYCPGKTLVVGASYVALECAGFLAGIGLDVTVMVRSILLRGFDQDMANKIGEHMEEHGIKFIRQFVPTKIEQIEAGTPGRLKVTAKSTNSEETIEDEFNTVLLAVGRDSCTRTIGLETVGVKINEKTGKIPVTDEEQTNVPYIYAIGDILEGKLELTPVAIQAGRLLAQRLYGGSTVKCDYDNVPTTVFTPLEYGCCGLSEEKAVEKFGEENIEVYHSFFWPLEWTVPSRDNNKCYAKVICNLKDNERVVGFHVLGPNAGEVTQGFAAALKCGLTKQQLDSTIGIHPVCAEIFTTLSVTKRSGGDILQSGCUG
Procedure, shortened: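 Rat TrxR1 (90 nM in the dispensed reagent) was pre-reduced with 400 uM NADPH for 5 min at room temperature, then incubated with compound for 15 min. After 400 uM selenite was added, NADPH fluorescence (Ex 340/Em 450 nm) was followed for 8 min.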
Further: nearly all actives have a fitted effect of over 65% in size.
On the % scale 0 is the no-effect control and ±100 the full control effect; potency means the concentration at half of the fitted maximal effect.

| Structure (SMILES) | Potency | activity change, negative = inhibition |
| --- | --- | --- |
| O=C(COc1ccccc1Cl)Nc1ccc2nc(SCC(=O)N3CCCC3)sc2c1 | – | 25.8% |
| COc1ccc(N=C2C=CC(=O)O2)cc1 | 10 µM (active) | – |
| CC1CN(c2cc(=O)n(Cc3ccc(F)cc3)c(=O)[nH]2)CC(C)O1 (centres undefined) | 10 µM (active) | – |
| S=c1[nH]c(=S)c2n[nH]nc2[nH]1 | 15.8 µM (active) | – |
| COc1cccc(C(=O)Oc2cc(C)[nH]c(=O)c2[N+](=O)[O-])c1 | – | -8.17% |
| O=[N+]([O-])c1ccc(N/N=C2/CCCCC2c2ccccn2)c([N+](=O)[O-])c1 (centres undefined) | 3.55 µM (active) | – |
| Cc1ccc(Cc2cnc(N)s2)o1 | 22.4 µM (active) | – |
| CSc1oc(-c2cccs2)nc1S(=O)(=O)c1ccc(Br)cc1 | – | 12.6% |
| Cc1ccc(C)c(Cn2c(CCCNC(=O)C3CCCCC3)nc3ccccc32)c1 | – | 2.37% |
| O=C(/C=C/c1ccc([N+](=O)[O-])o1)NNC(=O)c1ccc(F)cc1 | 3.16 µM (active) | – |
| O=C(OCCN1C(=O)c2ccccc2C1=O)Oc1ccccc1 | – | 29.4% |
| Nc1ccc(/C=C/c2ccnc3ccccc23)c([N+](=O)[O-])c1 | – | 2.67% |
| COc1cc(-n2c(C)nc3cc(C(=O)NCc4ccco4)ccc32)cc(OC)c1OC | – | -16.2% |
| CCOc1ccc(-n2c(C)nc3c(cnn3-c3ccc(C)cc3)c2=O)cc1 | – | -0.644% |
| O=C(CCSCc1ccccc1F)N1CCN(c2ccc(Cl)cc2)CC1 | – | 2.41% [at 57.1 µM] |
| Cn1c(SCC(=O)Nc2cccc(NC(=O)c3cccs3)c2)nnc1-c1ccncc1 | – | 11.5% [at 57.1 µM] |
| CCOC(=O)c1c(NC(=O)c2ccc(S(=O)(=O)N(CC)CC)cc2)sc2c1CCCCC2 | – | 8.59% |
| CCn1c(/C=C/c2ccc([N+](=O)[O-])o2)nc2ccccc2c1=O | 3.16 µM (active) | – |
| COc1ccccc1N1CCN(C(=O)C2Cc3ccccc3CN2C(=O)c2ccco2)CC1 (centres undefined) | – | 1.63% |
| Cc1nn(-c2ccc(N3CCCCC3)nn2)c(C)c1CCC(=O)NCc1ccc(F)cc1 | – | 15.3% [at 57.1 µM] |
| Cc1ccc2nc(COc3cccc(NC(=O)c4ccccc4Cl)c3)cc(=O)n2c1 | – | 8.09% [at 57.1 µM] |
| CCOC(=O)C1=C(NC(=S)NC(=O)c2ccccc2)c2ccccc2CC1(C)C | – | -24.4% |

| Structure (SMILES) | Potency | activity change, negative = inhibition |
| --- | --- | --- |
| CCN(CC)c1ccc(/C=C/c2c(C)cnc3ccc(C)cc23)cc1 | – | 9.41% |
| Cc1nc2sc(C)c(C)n2c(=O)c1S(=O)(=O)NCCc1ccc(Cl)cc1 | – | 17.8% |
| O=C(NCCCN1CCOCC1)c1ccccc1NS(=O)(=O)c1ccc(F)cc1 | – | 12.5% [at 57.1 µM] |
| COc1ccc(-c2nc(=N)sn2-c2ccccc2)cc1 | – | -21.3% |
| CCc1ccccc1N1C(=O)C2C3CC(=O)C(c4ccccc43)C2C1=O (centres undefined) | – | 9.08% |
| COc1ccc(CCN2C(=O)CC(N3CCC(C(N)=O)CC3)C2=O)cc1OC (centres undefined) | 22.4 µM (active) | – |
| N#C/C=C(/c1ccc(F)cc1)N1CCOCC1 | – | 12.6% |
| Cc1nnc(SCCCCSc2nnc(C)c(=O)[nH]2)[nH]c1=O | – | 12.5% [at 11.4 µM] |
| COc1cccc(C2CC(c3ccccc3)=NN2S(=O)(=O)c2ccccc2)c1OC (centres undefined) | – | 28.7% [at 57.1 µM] |
| Cc1ccc(-c2c3c(=O)n(C)c(=O)n(C)c3cn2-n2cnnc2)cc1 | 50.1 µM (active) | – |
| CCOc1cc2[nH]c(=S)n(Cc3ccc(C(=O)N4CCN(C)CC4)cc3)c(=O)c2cc1OCC | inactive | – |
| C=C(Br)CN1CCN(CC(=C)Br)CC1 | 12.6 µM (active) | – |
| CCC(=O)N1CCc2cc(S(=O)(=O)NC(C(=O)NCCc3ccc(C)cc3)C(C)C)ccc21 (centres undefined) | – | 19% |
| CCOC(=O)c1ccc(NC(=O)c2c(NCc3cccc(OC)c3)sc3c2CCC3)cc1 | – | 17% [at 57.1 µM] |
| CC1CCCN(c2cc3c(cc2F)c(=O)c(S(=O)(=O)c2cccc(Cl)c2)cn3Cc2ccccc2)C1 (centres undefined) | – | 20.8% |
| O=S(=O)(c1cc(Cl)ccc1Cl)N1CCN(Cc2ccco2)CC1 | – | -4.98% |
| CCc1ccc(OCCCn2c(CCCNC(=O)C3CCCCC3)nc3ccccc32)cc1 | – | 7.76% |
| COc1ccc(-c2ccc(OC)c(C3C4C=CCC(C)C4C(=O)N3Cc3ccccc3)c2)cc1C (centres undefined) | – | -6.11% |
| O=C(NCc1ccc(F)cc1)c1ccc(Cn2c(SCc3ccc(F)cc3)nc3cccnc32)cc1 | – | 16.5% |
| Cc1ccc2ncc(C(=O)Nc3ccc(OC(F)(F)F)cc3)c(=O)n2c1 | – | 2.86% |
| CC(C)(C)c1ccc(S(=O)(=O)Nc2ccc(O)c(Sc3nc4ccccc4s3)c2)cc1 | – | 13.8% |
| COc1cccc(C(=O)CC(=O)C(=O)Nc2ccc([N+](=O)[O-])cc2C)c1 | – | -9.02% |

| Structure (SMILES) | Potency | activity change, negative = inhibition |
| --- | --- | --- |
| Cc1nnc(SCC(=O)NCc2cccs2)[nH]c1=O | – | -32.2% [at 57.1 µM] |
| Cn1c(=O)c(Sc2ccc(Cl)cc2)c(O)c2ccccc21 | – | 7.28% [at 57.1 µM] |
| Cc1cccc(Oc2c([N+](=O)[O-])c(=O)n(C)c3ccccc23)c1 | 3.16 µM (active) | – |
| CCOc1ccc(C(=O)CCC(=O)NC2=NCCS2)cc1 | – | 1.42% |
| COc1ccc(Cc2nnc(SCC(=O)c3cccc([N+](=O)[O-])c3)n2C)cc1 | 79.4 µM (active) | – |
| Cn1c(SCC(=O)Nc2ccc(N3CCOCC3)cc2)nnc1C(F)(F)F | – | 15.9% |
| CN1CCN(C2(CNC(=O)COc3ccc(C(C)(C)C)cc3)CCCCC2)CC1 | – | 18.5% |
| C=CC(=O)Nc1ccc(Nc2ccnc(Nc3ccc(N4CCN(C)CC4)cc3)n2)cc1 | 12.6 µM (active) | – |
| O=C(Cn1c(=O)n(-c2ccc(F)cc2)c(=O)c2sc3ccccc3c21)NC1CCCC1 | – | 12.1% |
| CCOC(=O)c1cc2c(=O)n3ccccc3nc2n(CC2CCCO2)c1=NC(=O)c1ccc(C(C)(C)C)cc1 (centres undefined) | – | 6.69% |
| Cc1cccc(N2CCN(C(=O)CCn3c(=O)c4cccn4c4cccnc43)CC2C)c1 (centres undefined) | – | 7.19% |
| CCCCOc1ccc(C(=O)NO)cc1 | – | 16.9% |
| CCC(=O)Nc1ccc2nc(SCC(=O)N3CCc4ccccc43)sc2c1 | – | 1.52% |
| C=CCNC(=O)c1ccc2nc(-c3ccco3)c(-c3ccco3)nc2c1 | 7.94 µM (active) | – |
| Cc1ccc(C(=O)Nc2ccc3[nH]c(=O)c(=O)[nH]c3c2)cc1 | – | 1.15% |
| CCOc1ccc(C2c3[nH]c4ccccc4c3CCN2Cc2cccn2-c2ncccn2)cc1 (centres undefined) | – | -8.64% |
| N#Cc1cc2[nH]c(=O)c(=O)[nH]c2cc1[N+](=O)[O-] | – | -3.39% |
| Cc1cc(C)c2c(NC(=O)C3CC3)nn(C)c2n1 | – | 39% |
| Cc1scc(C(=O)NNC(=S)NCC(C)C)c1C | – | 5.78% |
| NC1CCN(O)C1=O (centres undefined) | – | -13.1% [at 57.1 µM] |
